Hits are enriched below; roughly 10% of the tested compounds scored in any of these assays.
G9a inh = inhibitors of human histone lysine methyltransferase G9a. G9a H3K9 monomethylation, AlphaScreen, 2 h. Potency, µM (titrated, usually from 102 µM), for inactives: top-dose activity, negative = inhibition, most hits filed as inhibitors. hit rate 8.8% among 350,000; note: potency is the fitted concentration of half-maximal effect; % is set by controls: 0 for no effect and ±100 for the full control effect; nearly all actives have a fitted effect of over 75% in size
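Signal arises when biotinylated H3K9 peptide, once monomethylated, bridges streptavidin donor and antibody-captured acceptor beads. Enzyme at 20 nM was preincubated 15 min with test compounds; peptide 500 nM and SAM 20 uM then reacted for 2 h.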
Six1-Eya2 blk = blocks human Six1 binding to Eya2; hit rate 0.56% among 360,000; Q15475+O00167; AlphaScreen GST-Six1/His-Eya2 binding, biochemical; active compounds read low; activity change, % (test concentration not listed); in the data active = activity change below about -65%; inconclusive = mostly about -30% to -63%; note: % is set by controls: 0 for no effect and ±100 for the full control effect
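AlphaScreen with GST-Six1 and His-Eya2 (5X mix: 250 nM and 500 nM), glutathione donor and nickel acceptor beads; buffer 50 mM Tris pH 8.0, 300 mM NaCl, 1 mM TCEP; 1 h at 37 C in the dark.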
CtBP-E1A blk = blocks the CtBP interaction with E1A; AlphaScreen GST-E1A/His-CtBP binding, 1536-well; active compounds read low; activity change, % (test concentration not listed); hit rate 0.49% among 340,000; AID 651724; in the data active = activity change below about -65%; inconclusive = mostly about -30% to -63%; note: % is set by controls: 0 for no effect and ±100 for the full control effect
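AlphaScreen with 125 nM GST-E1A and 125 nM His-CtBP (5X stocks) in Tris pH 8.0, 300 mM NaCl, BSA, Tween 20, TCEP. Compounds preincubated 2 h at 37 deg C, then glutathione donor/nickel acceptor beads added for 1 h at 37 deg C in dark.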
HP1b chromo inh = HP1-beta chromodomain-methylated histone interaction inhibition | hit rate 0.56% among 390,000 | AlphaScreen HP1-beta / biotin-H3K9me3 peptide binding | P83916 | AID 540317 | Potency, µM (titrated, usually from 114 µM), without a hit: top-dose activity change, negative = inhibition, actives largely listed as inhibitors; note: potency is the fitted concentration of half-maximal effect; nearly all actives have a fitted effect of over 70% in size
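HP1-beta protein (50 nM final) preincubated 30 min at room temperature with biotinylated H3(1-18)K9me3 peptide (50 nM) in PBS pH 7.4, 0.01% Tween-20, then compound added for 30 min. AlphaScreen streptavidin donor/nickel chelate acceptor beads (10 ug/mL final), 30 min dark, luminescence read.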
BAZ2B inh = inhibitors of human BAZ2B bromodomain; Q9UIF8; Potency, µM (titrated, usually from 114 µM), without a hit: top-dose activity change, negative = inhibition, hits mostly inhibitors; AID 504333; AlphaScreen BAZ2B-H3K14Ac peptide displacement; hit rate 4.4% among 360,000; note: potency is the fitted concentration of half-maximal effect; % is set by controls: 0 for no effect and ±100 for the full control effect; nearly all actives have a fitted effect of over 60% in size
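In this displacement format the biotinylated H3(5-23) peptide acetylated at Lys14 serves as ligand at 50 nM, with BAZ2B at 50 nM in PBS pH 7.4 containing 0.01% Tween-20. Donor and acceptor beads are 10 ug/mL final.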
JMJD2A Tudor = blocks the human JMJD2A Tudor domain | AlphaScreen JMJD2A-Tudor / H3K4me3 peptide binding | Potency, µM (doses to about 114 µM), without a hit: at the highest dose activity change, negative = inhibition, hits mostly inhibitors | hit rate 4.4% among 390,000; note: potency is the fitted concentration of half-maximal effect; % is set by controls: 0 for no effect and ±100 for the full control effect; nearly all actives have a fitted effect of over 50% in size
Target sequence (O75164 whole entry, looked up, the tested form may be a part): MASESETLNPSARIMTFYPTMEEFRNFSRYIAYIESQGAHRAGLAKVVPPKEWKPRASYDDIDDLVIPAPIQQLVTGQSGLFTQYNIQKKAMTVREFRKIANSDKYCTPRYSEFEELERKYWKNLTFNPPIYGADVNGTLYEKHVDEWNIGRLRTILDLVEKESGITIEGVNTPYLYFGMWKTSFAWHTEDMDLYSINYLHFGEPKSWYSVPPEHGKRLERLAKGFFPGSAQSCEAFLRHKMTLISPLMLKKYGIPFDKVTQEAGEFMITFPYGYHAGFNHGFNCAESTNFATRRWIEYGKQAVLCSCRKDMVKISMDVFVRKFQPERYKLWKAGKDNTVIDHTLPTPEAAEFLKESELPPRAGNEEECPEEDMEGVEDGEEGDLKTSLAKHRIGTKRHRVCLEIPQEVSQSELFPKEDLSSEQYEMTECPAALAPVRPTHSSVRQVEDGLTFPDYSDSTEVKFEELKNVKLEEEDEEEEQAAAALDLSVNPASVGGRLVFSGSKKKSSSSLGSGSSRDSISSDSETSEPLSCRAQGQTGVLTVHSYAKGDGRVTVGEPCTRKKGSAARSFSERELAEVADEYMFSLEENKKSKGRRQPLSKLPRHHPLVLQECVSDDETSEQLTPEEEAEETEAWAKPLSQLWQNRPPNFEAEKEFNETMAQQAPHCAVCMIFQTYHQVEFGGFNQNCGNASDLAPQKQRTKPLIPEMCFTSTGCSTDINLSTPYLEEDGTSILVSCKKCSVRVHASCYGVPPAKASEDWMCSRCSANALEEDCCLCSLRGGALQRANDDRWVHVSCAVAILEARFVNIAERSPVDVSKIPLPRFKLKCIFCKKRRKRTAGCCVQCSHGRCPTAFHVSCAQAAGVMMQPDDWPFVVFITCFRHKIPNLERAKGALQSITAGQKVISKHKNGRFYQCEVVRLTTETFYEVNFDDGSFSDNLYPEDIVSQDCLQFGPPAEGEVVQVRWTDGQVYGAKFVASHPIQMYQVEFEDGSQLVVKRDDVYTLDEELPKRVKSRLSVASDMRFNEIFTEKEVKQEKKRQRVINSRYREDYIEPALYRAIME
Starred values were filed as active, the others as inactive; ? = inconclusive; nt = not tested or not shown; ! = repeats disagree; [ ] = dose if it differs, or a comment. Unless noted, calls come from the whole dose curve; as a rule, active = well fitted inhibition curve with a large enough effect; inconclusive = small, poorly fitted or top-dose-only effect; inactive = no such curve, though single readings can be large or run the other way.

SMILES | G9a inh | Six1-Eya2 blk | CtBP-E1A blk | HP1b chromo inh | BAZ2B inh | JMJD2A Tudor
S=C(NCCN1CCOCC1)Nc1ccc(Cl)cc1 | -1%[59 µM] | -4 | 0 | 28% | 0% | -1%
CCc1n[nH]c(=S)n1/N=C/c1cc(Br)c(O)c(OC)c1 | 7.9µM* | -9 | nt | 29% | -18% | 5.6µM*
CCOC(=O)c1oc2ccccc2c1CN1CCN(C(=O)c2ccccc2)CC1 | -46% | 3 | -12 | 28% | -5% | -15%
c1ccc(Nc2nc(-c3ccoc3)nc3ccccc23)cc1 | 8%[0.501 µM] | nt | nt | nt | nt | nt
C=CCn1c(O)c(N=NC(=S)Nc2cccc(C)c2)c2ccccc21 | 14µM* | ? | 4 | ? | 3.2µM* | 8.9µM*
COc1ccc(C2Nc3ccc(NC(=O)CO)cc3C(=O)N2Cc2cccc(Cl)c2)cc1COc1ccc(NC(C)=O)cc1 (stereo not given) | nt | nt | nt | -9% | nt | 56µM*
Cc1ccc(C(=O)c2cn(Cc3cc(C)ccc3C)c3nc(C)ccc3c2=O)cc1 | -33%[59 µM] | nt | nt | 1% | -12% | -28%
COCCOC(=O)C1=C(C)N=C2SCCC(=O)N2C1c1ccc(OC(=O)c2ccco2)cc1 (stereo not given) | 2% | -4 | -5 | 28% | 6% | -13%
Cc1ccc(NC(=S)N(CCCN2CCOCC2)Cc2ccco2)cc1C | -30% | -4 | 6 | 11% | ? | -20%
O=C(CN1C(=O)COc2ccc(S(=O)(=O)NC3CCCC3)cc21)Nc1ccc(Cl)cc1F | -8%[59 µM] | nt | nt | 3% | -4% | ?
COc1ccc2nc(-n3c(O)c(C4=c5ccccc5=NC4=O)[nH]c3=S)sc2c1 | ? | ? | 30 | ? | 13µM* | ?
CC(C)[C@@H]1Cc2[nH]n(C)c(=O)c2[C@H](c2ccc(F)cc2)O1 | nt | 4 | 5 | nt | nt | nt
COc1ccc(N2CCN(C(=O)CCn3cnc4onc(-c5ccc(F)cc5)c4c3=O)CC2)cc1 | 14µM* | nt | nt | -10% | ? | ?
COC(=O)c1c(-c2cccs2)csc1NC(=O)c1cc(OC)c(OC)c(OC)c1 | ? | nt | nt | ? | ? | 89µM*
O=C(NC(=S)Nc1ccc2cn[nH]c2c1)c1ccccc1 | 45µM* | -3 | 4 | 18% | -2% | -8%
NC(=O)[C@@H]1CCCCNc2c(F)cc([N+](=O)[O-])cc2C(=O)N[C@@H](CCCN=C(N)N)C(=O)NCC(=O)N1 | -16% | -1 | nt | 33% | -11% | -25%
Cc1ccc(C2/C(=C(\O)c3c(C)nc4c(C)cccn34)C(=O)C(=O)N2CCN(C)C)o1 (stereo not given) | nt | 2 | nt | 33% | nt | -11%
COc1ccc(S(=O)(=O)CCC(=O)NCc2ccc(C)o2)cc1 | nt | -4 | -1 | 6% | 1% | -26%
Cc1ccc(S(=O)(=O)NNC(=O)c2ccncc2)cc1 | -2% | 0 | 5 | 6% | -1% | 79µM*
COc1ccc(N2CCN(c3nc4c(c(=O)n(C)c(=O)n4C)n3Cc3ccccc3)CC2)cc1 | -49%[12.7 µM] | ? | -24 | ? | 45µM* | 56µM*
COc1ccc(C2Nc3ccccc3C(=O)N2Cc2ccccc2)cc1COc1ccc([N+](=O)[O-])c(C)c1 (stereo not given) | nt | nt | nt | 10%[57 µM] | nt | -11%[57.1 µM]
NNC(=O)c1cc2c(s1)CCCCCC2 | ? | 13 | -7 | 38% | -11% | -22%
Oc1ccc(NC(=S)N=Nc2c(O)[nH]c3ccccc23)cc1 | 50µM* | -71* | -72* | ? | -15% | ?
Nn1cc(Br)c(=O)[nH]c1=O | 42%[59 µM] | nt | nt | nt | nt | nt
O=C1NCCN(Cc2ccc(F)cc2)C1=O | 4%[59 µM] | nt | nt | 21% | -7% | 2%
SMILES | G9a inh | Six1-Eya2 blk | CtBP-E1A blk | HP1b chromo inh | BAZ2B inh | JMJD2A Tudor
NC1=NN=C(N2N=C(c3ccco3)CC2(O)C(F)(F)F)n2ncnc2C1 (stereo not given) | -40% | -71* | 21 | 17% | 79µM* | -30%
C#CCOCCOCCOCCNc1nc(N2CCN(C(=O)CCCCCCCCCCNC(=O)[C@H](CCCCN)n3cc(C[C@@H](C)CC)nn3)CC2)nc(N2CCN(C(=O)CCCCCCCCCCNC(=O)[C@@H]([C@H](C)O)n3cc(C)nn3)CC2)n1 | -4%[2.33 µM] | -16 | -10 | ? | 50µM* | 56µM*
COc1ccccc1CNC(=O)c1cnc2sc(N3CCOCC3)nn2c1=O | 16%[59 µM] | nt | nt | 48% | -16% | -7%
CCc1cccc(NC(=O)c2cc3c(=O)n(Cc4ccc(OC)cc4)ccc3nc2C)c1 | -21%[59 µM] | nt | nt | 27% | -8% | -14%
COc1ccccc1CNCc1cc(Br)ccc1OC | 8.9µM* | -1 | -2 | -33% | 56µM* | ?
COc1ccc(N2CCN(c3oc(Cc4cccc5ccccc45)nc3C#N)CC2)cc1 | 7%[0.0925 µM] | -8 | -6 | ? | 4µM* | ?
Cc1ccccc1NC(=O)CSc1nc2c(oc3ccccc32)c(=O)n1-c1ccccc1F | -10%[59 µM] | nt | nt | 26% | -6% | -8%
COc1ccc(N2CCN(C3CCCN(S(=O)(=O)c4ccccc4)C3)CC2)cc1 (stereo not given) | nt | -11 | -18 | ? | 71µM* | ?
COc1cccc2c1OC[C@@H](CO)[C@H]2N(C)C(=O)Nc1ccc(Cl)cc1Cl | 7% | -9 | -27 | 29% | -2% | -6%
COCC[N+]1(C)CCCCC1 | 4.5µM* | 3 | -3 | 10% | -35% | ?
CCOC(=O)c1noc2nc(C)n(Cc3ccc([N+](=O)[O-])cc3)c(=O)c12 | -4%[59 µM] | nt | nt | -3%[57 µM] | -14% | 20µM*
COC(=O)c1nc(-c2ccc(C)cc2)[nH]c1C(C)(C)C | nt | 9 | -28 | nt | nt | nt
Cc1c(C(=O)NNC(=S)Nc2cccc(Cl)c2)nnn1-c1ccccc1 | 11µM* | -85* | -2 | -5% | 56µM* | ?
CCOC1=C2CN(S(=O)(=O)c3ccc(C)cc3)[C@H](c3ccccc3)C[C@H]2[C@H]2C(=O)N(c3ccccc3)C(=O)[C@H]2C1 | nt | -4 | 6 | nt | nt | nt
Cc1ccc(N/N=C(/Sc2nnnn2-c2ccccc2)C(=O)c2ccccc2)cc1 | 10%[59 µM] | -78* | ? | -7% | ? | ?
Cc1[nH]n(-c2ccccc2)c(=O)c1C(c1ccccc1[N+](=O)[O-])C(C#N)C#N (stereo not given) | 28µM* | -10 | nt | 2% | ? | ?
O=C(CCC(=O)OCCOc1ccccc1)OCCOc1ccccc1 | nt | 0 | 11 | nt | nt | nt
CC(C)(C)c1ccccc1OCC(=O)Nc1ncn[nH]1 | 35µM* | -24 | -11 | 38% | ? | -14%
Cc1cc(C)nc(N/N=C/c2sccc2C)n1 | 1% | 5 | 2 | 1% | -7% | 13µM*

Assay outcomes (PubChem)
